Test results as given in PubChem BioAssay (NCATS).
Activity calls are given as the source filed them. The call rests on the fitted dose curve; in most records, active means well fitted inhibition curve with a large enough effect; inconclusive means small, poorly fitted or top-dose-only effect; inactive means no such curve, though single readings can be large or run the other way. Where a SMILES comes first, the peptide text is derived from it.

Assay: qHTS assay for measurement of the activity of small molecule inhibitors on Zika virus induced Caspase-3 activity in human astrocytoma cells (AID 1224859)
Settings: SNB-19 ZIKV-induced caspase-3/7, luminescence, 6 h; series mostly up to 45.7 µM
Excerpt: National Center for Advancing Translational Sciences [NCATS]
Johns Hopkins University School of Medicine
Increase in the Caspase-3 activity indicates an activation of apoptosis cell death pathway caused by Zika virus infection in certain types of neuronal cells including human neural progenitor cells (hNPCs), astrocytes, and astrocytoma cell line (SNB-19). This cell-based caspase-3 activity assay measures the increased caspase-3 activity in the astrocytoma cell line (SNB-19) after a 6-hour Zika virus infection with a luminescence readout. A decrease in the luminescence signal in this assay by small molecule treatment indicates an inhibitory effect of that small molecule on the Zika virus induced caspase-3 activity that may correlate with its effect on reduction of Zika virus caused cell death.
The medium for SNB-19 cells is composed of RPMI 1640 (ATCC, Cat.# 30-2001), 10% fetal bovine serum (FBS) (GE healthcare Life Sciences, Cat.# SH30071.03), and 1% Pen/Strep (Gibco, Cat.# 15140-122). A Caspase-Glo 3/7 assay kit (catalog number G8092; Promega, Madison, WI) was used to detect caspase-3 activity induced by Zika virus infection in human cells. The reagent mixture was reconstituted as described in the protocol from the manufacturer. Polystyrene tissue culture treated and PDL coated white plates were obtained from Greiner Bio-One (Monroe, NC). Cells were seeded in 384- or 1536-well assay plates and cultured at 37 C with 5% CO2 for 16 to 20 hours. The typical cell seeding density in the 1536-well plate assay is 250 cells/well in 3ul medium for SNB-19 cells in tissue culture treated plates. Compounds were added to cells and incubated for one hour before addition of ZIKV solution to cells (2 FFU/cell). After incubation at 37 C with 5% CO2 for 6 hours, the reagent mixture of Caspase-Glo 3/7 assay kit was added to each well, followed by incubation at room temperature for 30 minutes. The luminescence intensity of the assay plates was measured using a ViewLux plate reader (PerkinElmer). Data were normalized by using the cell-containing wells without ZIKV as a negative control (0% induction of caspase 3/7 activity) and wells containing ZIKV infected cells (Caspase-3 activity induced) as a positive control (100% induction of caspase 3 activity). The percentage inhibitions of the increased Caspase-3 activity by small molecule inhibitors were then calculated.

SMILES | outcome
Cc1ccc(/C=N/n2c(-c3ccccc3)csc2=S)cc1 | inactive
CC(C)N(CCC(=O)c1ccc2ccccc2c1)Cc1ccccc1 | inactive
Cc1ccccc1N1CCN(CCc2nnc3n2CCCC3)CC1 | inactive
CC(=O)OCC[N+](C)(C)C | inactive
Nc1cc(C(F)(F)F)ccc1S | inactive
CC(=O)Nc1ccn(C2COC(COC(=O)c3ccccc3)O2)c(=O)n1 (stereo not given) | inactive
O=C(c1cc(O)c(O)c(O)c1)c1ccc(O)c(O)c1O | inactive
Oc1ccc(CCNCCCCCCNCCc2ccccc2)cc1O | inactive
CC(=O)Nc1c(I)c(NC(C)=O)c(I)c(C(=O)O)c1I | inactive
CCCC(=O)c1cc(O)c(O)cc1O | inactive
Cc1ccccc1C(=O)N1CC/C(=N\OS(=O)(=O)O)c2ccc(Cl)cc21 | inactive
CC(=O)N[C@@H](CO)C(=O)N[C@@H](CC(=O)O)C(=O)N[C@@H](CCCCN)C(=O)N1CCC[C@H]1C(=O)O (Ac-SDKP-OH) | inactive
O=C(Oc1ccccc1)c1cccc(C(=O)Oc2ccccc2)c1 | inactive
CCCC(=O)OCOC(=O)C1=C(C)NC(C)=C(C(=O)OC)C1c1cccc(Cl)c1Cl (stereo not given) | inactive
COc1ccc(/C(C)=C/C(=O)O)c(OC)c1 | inactive
CC(C)C(=O)Nc1cccc(C2CN3CCSC3=N2)c1 (stereo not given) | inactive
O=C1NC(=O)/C(=C/c2ccc3c(c2)OC(F)(F)O3)S1 | inactive
Cc1ccc(-c2ccccc2C#N)cc1 | inactive
COc1ccccc1N1CCN(CCN2C(=O)CC3(CCCC3)CC2=O)CC1 | inactive
O=C1NCCN1CCN1CCC(c2cn(-c3ccc(F)cc3)c3ccc(Cl)cc23)CC1 | inactive

SMILES | outcome
CC(C)(C)NCC(O)COc1ccccc1OCC1CCCO1 (stereo not given) | inactive
COc1cc2c(cc1OC)C(=O)CC2 | inactive
Clc1ccc2c(c1)Nc1ccccc1S2 | inactive
Cc1onc(-c2ccccc2)c1C(=O)Cl | inactive
CN1CCC(Nc2ncc3ncnc(Nc4ccc(F)c(Cl)c4)c3n2)CC1 | inactive
CCNC(=O)NCCCOc1cccc(CN2CCCCC2)c1 | inactive
CC(C)C[C@H](NC(=O)CNC(=O)[C@H](Cc1ccc(O)cc1)NC(=O)[C@H](CO)NC(=O)[C@H](Cc1c[nH]c2ccccc12)NC(=O)[C@H](Cc1cnc[nH]1)NC(=O)[C@@H]1CCC(=O)N1)C(=O)N[C@@H](CCCN=C(N)N)C(=O)N1CCC[C@H]1C(=O)NCC(N)=O (stereo in doubt) | inactive
CCC(=O)O[C@]1(C(=O)COC)[C@@H](C)C[C@H]2[C@@H]3CCC4=CC(=O)C=C[C@]4(C)C3(F)[C@@H](O)C[C@@]21C (stereo not given in full) | inactive
CCCc1ccc(OCC(=O)N2CCN(C(=O)COc3ccc(CCC)cc3OC)CC2)c(OC)c1 | inactive
Cn1cc(S(C)=O)c(=O)c2ccc(F)cc21 (stereo not given) | inactive
CC(=O)Oc1ccc(C2(c3ccc(OC(C)=O)cc3)Oc3ccccc3NC2=O)cc1 | inactive
Nc1nnnn1-c1ccccc1 | inactive
COCCc1ccccn1 | inactive
CC(C)OC(=O)c1cc2c(OCC(O)CNC(C)(C)C)cccc2[nH]1 (stereo not given) | inactive
CCCCNc1ccc(C(=O)OCCN(CC)CC)cc1 | inactive
CC(=O)O[C@@H]1CC2C3CCc4cc(OC(=O)c5ccccc5)ccc4C3CCC2(C)[C@H]1OC(C)=O (stereo not given in full) | inactive
NC(=O)NC1N=C([O][Al])NC1=O (stereo not given) | inactive
N#CSCC(=O)O | inactive
Nc1ccc([N+](=O)[O-])c(C(F)(F)F)c1 | inactive
CC(=O)c1cc2ccccc2s1 | inactive
